PubChem BioAssay (NCI)
The panel holds about 83,000 compounds, 20% with a hit somewhere; the sample as a whole holds those more often.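 Treatment: one concentration, 48 hours, 96-well format. Scoring: percent growth, with anything below 10 considered active.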 Values without a mark were called inactive. The source made the active and inactive calls.

Assays:
Assay in all cases: NCI-60 one-dose screen, 48 h (100 = growth as untreated, 0 = no growth, -100 = all killed)
Conditions in all cases: 10 µM unless noted
SR leukemia = test system: SR leukemia
RPMI-8226 leukemia = test system: RPMI-8226 leukemia
OVCAR-8 ovarian = test system: OVCAR-8 ovarian
OVCAR-5 ovarian = test system: OVCAR-5 ovarian
OVCAR-4 ovarian = test system: OVCAR-4 ovarian
SK-OV-3 ovarian = test system: SK-OV-3 ovarian
IGROV1 ovarian = test system: IGROV1 ovarian
OVCAR-3 ovarian = test system: OVCAR-3 ovarian
HS 578T breast = test system: HS 578T breast
NCI/ADR-RES ovarian = test system: NCI/ADR-RES ovarian

| Structure (SMILES) | growth (SR leukemia) | growth (RPMI-8226 leukemia) | growth (OVCAR-8 ovarian) | growth (OVCAR-5 ovarian) | growth (OVCAR-4 ovarian) | growth (SK-OV-3 ovarian) | growth (IGROV1 ovarian) | growth (OVCAR-3 ovarian) | growth (HS 578T breast) | growth (NCI/ADR-RES ovarian) |
| --- | --- | --- | --- | --- | --- | --- | --- | --- | --- | --- |
| CC(C)CN1C(=O)/C(=C\C(=O)c2cc3ccccc3oc2=O)c2ccccc21 | 34.6% | 85.4% | 97.7% | 111% | 87.3% | 104% | 87.7% | 51.1% | 102% | 95.8% |
| O=C(O)CC1S/C(=N/N=C/c2nc3ccccc3s2)NC1=O (stereo not given) | 79.8% | 88.8% | 98.5% | 123% | 82.1% | 122% | 103% | 88.4% | 90.9% | 99.3% |
| Cc1ccc2nc(COc3ccc(C(=O)NNC(=O)Nc4ccc(Cl)c(C(F)(F)F)c4)cc3)[nH]c2c1 | 16.8% | 59.5% | 10.7% | 66.9% | 74% | 70.9% | 52.2% | 28.9% | 39.7% | 95.8% |
| NNc1ncnc2sc3c(c12)CCN(Cc1ccccc1)C3 | 40.1% | 39.3% | 20% | 70.6% | 28.6% | 72.3% | 83.2% | 13.4% | 72.3% | 35.3% |
| CC(=O)c1c2c(c3ccc4c5ccccc5ccc4n13)C(=O)c1ccccc1C2=O | 77.4% | 101% | 89.2% | 115% | 85.4% | 97.1% | 84.5% | 108% | 82.2% | 96.3% |
| COc1ccc(S(=O)(=O)Nc2ccc(-c3ccc4c(c3)NC(=O)/C4=C\c3ccc[nH]3)cc2)cc1OC | 8.03% (active) | 39.4% | 1.66% (active) | 18.5% | 8.08% (active) | 27.1% | 29.3% | 57.2% | 23.4% | 22.1% |
| S=C(Nc1ccc(OCc2nc3ccc(Cl)cc3[nH]2)cc1)NC1CCCCC1 | -27.3% (active) | -13.1% (active) | -10% (active) | -12.8% (active) | 10.6% | 29.2% | 7.22% (active) | -3.28% (active) | 14.8% | -14.8% (active) |
| N#CC1=C(c2ccco2)Nc2c(c(-c3ccccc3)nn2-c2ccccc2)C12C(=O)Nc1ccc(Cl)cc12 (stereo not given) | -2.37% (active) | 49.8% | -29.1% (active) | 53.5% | 9.94% (active) | 55.3% | 39.2% | -27.2% (active) | -22.9% (active) | -3.42% (active) |
| CCC1(OC(=O)c2ccccc2SSCCOC(=O)CCCCC2SCC3NC(=O)NC32)C(=O)OCc2c1cc1n(c2=O)Cc2cc3ccccc3nc2-1 (stereo not given) | 3.84% (active) | 33.1% | 37.4% | 97% | 66% | 46.3% | 75.3% | 72.7% | 82.9% | 24.2% |
| N#C/C(=C/c1ccc([N+](=O)[O-])cc1)c1nnc(NC(=O)c2ccc(-n3c(=O)[nH]c4ccccc4c3=O)cc2)s1 | 91.6% | 98.1% | 93.4% | 110% | 95.6% | 104% | 98.6% | 103% | 101% | 94.2% |
| CC(C)C[C@H](NC(=O)[C@@H]1CCCCCCCCCCC(=O)N[C@@H](CC(=O)N2CCC[C@@H]2C2CCCC2)C(=O)N1)B(O)O | -14.3% (active) | 22% | -17.4% (active) | -36.8% (active) | -13% (active) | -7.33% (active) | -58.2% (active) | -46.5% (active) | 3.6% (active) | 1.84% (active) |
| FC(F)(F)c1cc2c(Cl)ncnc2n1CCC1CCOCC1 | -64.3% (active) | 72.2% | 18.1% | 102% | -16.5% (active) | 50.6% | -90.6% (active) | -75.4% (active) | -42.5% (active) | 69% |
| CC1=C(C)C(=O)C(N2CCSCC2)=CC1=O | 111% | 72.9% | 92.7% | 97.2% | 94.4% | 105% | 92.9% | 101% | 103% | 93.7% |
| Cc1cnc2ccc(Oc3ccccc3-c3ccccc3)nn12 | 89.3% | 106% | 103% | 111% | 112% | 178% | 105% | 120% | 120% | 104% |
| O=C(c1ccc(Cl)cc1)C1[C@H](c2ccccc2Cl)[C@@H](c2ccccc2)NC12C(=O)Nc1ccccc12 (stereo not given in full) | -41% (active) | -0.108% (active) | -31% (active) | -5.18% (active) | 2.24% (active) | 23.1% | -2.25% (active) | -15.5% (active) | -38.3% (active) | -62.5% (active) |
| C[C@@H]1[C@H]2C[C@@H](C[C@H]1NCc1nc3ccccc3n1C1CCCCCC1)C2(C)C | 15.4% | 27.6% | 75.1% | 85.9% | 72.4% | 90.4% | 75.8% | 64.5% | 80.2% | 25.9% |
| O=CNc1ccc(-n2cnc3cc(-c4ccc(O)cc4)ccc32)cc1 | 55.9% | 66.1% | 82.4% | 94.7% | 74.9% | 111% | 118% | 68.6% | 93.3% | 81.6% |
| NCCCCn1c(SCCc2c[nH]c3ccccc23)nnc1-c1ccc2ccccc2n1 | -19.7% (active) | -50.3% (active) | -9.11% (active) | 26% | -11.1% (active) | 22.3% | 3.95% (active) | 10.4% | -25.4% (active) | 62.3% |
| OC(c1ccccc1)(c1ccccc1)C1CCN(c2ccc3nnc(Cl)n3n2)CC1 | -22.3% (active) | 13.8% | 33.9% | 70% | 30.3% | 90.2% | 39.8% | 42.2% | 71.1% | 18.6% |
| COc1ccc(-c2cc(C(=O)OCc3ccc(Br)cc3)nn2-c2ccc(S(C)(=O)=O)cc2)cc1OC | 62.8% | 52.8% | 87.3% | 97.8% | 73.3% | 83.7% | 95.6% | 80.3% | 65.4% | 78.3% |
| COC(=O)c1cc(C(=O)CBr)n2c1ccc1c3ccccc3ccc12 | 2.25% (active) | 38.7% | 31.3% | 72.8% | 101% | 62% | 33.5% | 103% | 61% | 57.4% |
| CN(C)c1ccc(/C=C/c2n(Cc3ccc4ccccc4c3)c3ccccc3[n+]2Cc2ccc3ccccc3c2)cc1 | -29.3% (active) | -36.7% (active) | -31.3% (active) | -97.6% (active) | -79% (active) | -80.3% (active) | -75.9% (active) | -45.2% (active) | -46.3% (active) | -80.7% (active) |
| NC(=O)c1ccc(-c2ccc3ncnc(N4CCc5cc(F)c(Cl)cc54)c3c2)cn1 | 15.2% | 48.5% | 71.1% | 73.5% | 88.7% | 101% | 2.18% (active) | 64.8% | 55.4% | 74.6% |
| O=C(Cn1c(/C=C/c2ccc([N+](=O)[O-])cc2)nc2ccccc2c1=O)Nc1ccccc1 | 88.1% | 93.8% | 65.8% | 80% | 56.8% | 71.9% | 74.6% | 81.4% | 54.2% | 54% |
